An excerpt weighted towards active compounds, which were near 2% of everything screened.
TexasRed fluor: counter-screen for TRb-SRC2 inhibitors: fluorescence interference; TRb/SRC2 Texas Red total fluorescence interference; Potency, µM (top dose mostly 106 µM), for inactives: at the highest dose fluorescence change, negative = quenching; AID 1479; actives 0.29% (n = 280,000); active means well fitted curve in either direction with a large enough effect; inconclusive means small, poorly fitted or top-dose-only effect; further: potency means the concentration at half of the fitted maximal effect; on the % scale 0 is the no-effect control and ±100 the full control effect
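Human TRβ ligand-binding domain (0.6 uM) and Texas Red SRC2 peptide (20 nM) in Tris buffer with 1 uM T3 and 5% DMSO were incubated with pinned compound for 5 hr at ambient temperature. Total fluorescence was computed as S + 2P (555/632 nm).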
HTT cytoprotect: cytoprotection in Huntington HTT-Q103 PC12 cell model; Potency, µM (series often up to 56.4 µM), for inactives: cytoprotection (ATP increase), hits mostly activators; PC12 HTT-Q103 induced, cytoprotection, ATP luminescence, 40 h; AID 1471; actives 0.14% (n = 230,000); further: potency means the concentration at half of the fitted maximal effect; % of control where 0% means no effect; nearly all actives have a fitted effect of over 45% in size
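Readout: ATPlite luminescence (ATP level). Model: stable PC12, inducible Htt exon1 Q103-GFP. Inducer: tebufenozide, 100 nM final. Compounds: dose series. No G418 in medium.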
Coupling enz: coupling enzyme interference in Giardia aldolase counter-screen | coupling enzyme system counterscreen, AmpLite Red fluorescence | activity change, negative = inhibition, % at 58.2 µM, hits read low | actives 0.67% (n = 290,000); in the data active means activity change below about -30%; further: on the % scale 0 is the no-effect control and ±100 the full control effect
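Coupling enzymes only (glyceraldehyde-3-phosphate) + compound, at 57.5 uM final, 10 min RT; add substrate/coupling/AmpLite Red mix, 20 min RT; fluorescence ex 525/em 598 nm. Actives flag coupling-system interference.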
HTT aggregate: inhibitors of mutant huntingtin aggregate formation in PC12 cells; PC12 HttQ103-GFP aggregates, Acumen cytometry, 40 h; Potency, µM (top dose mostly 46.1 µM), without a hit: top-dose activity change, negative = inhibition, actives largely listed as inhibitors; actives 1.1% (n = 220,000); AID 1688; further: potency means the concentration at half of the fitted maximal effect; on the % scale 0 is the no-effect control and ±100 the full control effect; nearly all actives have a fitted effect of over 60% in size
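Multiplexed with ATP-based cell death, this channel scores GFP aggregates in PC12 cells expressing inducible HTTex1-Q103-GFP. Induction used 100 nM tebufenozide; compounds were tested in concentration series.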
TRb-SRC2 inh: TRbeta-SRC2 interaction inhibition | P10828 | TRbeta-SRC2 peptide binding, fluorescence polarization; receptor liganded with 1 µM T3 | AID 1469 | actives 0.065% (n = 280,000) | Potency, µM (top dose mostly 106 µM), for inactives: at the top dose activity change, negative = inhibition, actives largely listed as inhibitors;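 further: potency means the concentration at half of the fitted maximal effect; plate controls were bound peptide for no effect and peptide without receptor for full effect; nearly all actives have a fitted effect of over 50% in size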
Target sequence (P10828 whole entry, looked up): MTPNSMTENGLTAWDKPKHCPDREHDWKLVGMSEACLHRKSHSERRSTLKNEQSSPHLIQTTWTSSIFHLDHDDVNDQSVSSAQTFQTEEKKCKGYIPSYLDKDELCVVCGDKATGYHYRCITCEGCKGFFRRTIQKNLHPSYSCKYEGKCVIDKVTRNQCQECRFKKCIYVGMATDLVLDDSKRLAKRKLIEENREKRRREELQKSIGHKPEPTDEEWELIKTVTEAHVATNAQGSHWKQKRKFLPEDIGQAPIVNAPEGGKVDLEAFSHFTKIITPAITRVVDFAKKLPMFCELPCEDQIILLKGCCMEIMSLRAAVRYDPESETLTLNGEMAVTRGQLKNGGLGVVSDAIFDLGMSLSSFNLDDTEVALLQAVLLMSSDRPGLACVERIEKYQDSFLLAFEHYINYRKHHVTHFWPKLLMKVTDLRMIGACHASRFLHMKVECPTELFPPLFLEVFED
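TRb LBD 0.6 uM + Texas Red SRC2 peptide 20 nM, 1 uM T3, Tris buffer w/ 5% DMSO; compound pinned, 5 h RT; FP read ex 555/em 632; normalized to unbound and bound controls.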
KDM4E inh: JMJD2E (human) inhibition | B2RXH2 | Potency, µM (titrated, usually from 57.1 µM), without a hit: at the highest dose activity change, negative = inhibition, most hits filed as inhibitors | JMJD2E catalytic domain, FDH-coupled NADH fluorescence (FDH is formaldehyde dehydrogenase) | AID 2147 | actives 1.6% (n = 230,000); active means well fitted inhibition curve with a large enough effect, not every such curve was filed as active; inconclusive means small, poorly fitted or top-dose-only effect, or another doubt; inactive means no such curve, though single readings can be large or run the other way;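 further: potency means the concentration at half of the fitted maximal effect; 0% = wells with enzyme and -100% = buffer wells without enzyme; nearly all actives have a fitted effect of over 50% in size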
Target sequence (B2RXH2 1-337 limits assumed): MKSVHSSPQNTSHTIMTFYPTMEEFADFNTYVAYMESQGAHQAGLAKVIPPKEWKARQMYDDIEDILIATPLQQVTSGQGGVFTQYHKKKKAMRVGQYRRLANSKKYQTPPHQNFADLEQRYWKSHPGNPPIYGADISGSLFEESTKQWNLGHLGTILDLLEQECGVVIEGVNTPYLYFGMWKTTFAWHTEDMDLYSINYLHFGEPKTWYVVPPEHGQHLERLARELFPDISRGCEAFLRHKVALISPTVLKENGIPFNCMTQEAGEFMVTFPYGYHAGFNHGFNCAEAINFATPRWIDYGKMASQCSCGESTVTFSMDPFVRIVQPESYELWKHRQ
Starred values were filed as active, the others as inactive; ? = inconclusive; . = no result shown; ! = a repeat was not active; [ ] = remark or other dose. Unless noted, the call rests on the fitted dose curve; in most records, active means well fitted curve in the direction sought with a large enough effect; inconclusive means small, poorly fitted or top-dose-only effect, or another doubt; inactive means no such curve, though single readings can be large; an effect the other way counts as inactive or inconclusive.

SMILES | TexasRed fluor | HTT cytoprotect | Coupling enz | HTT aggregate | TRb-SRC2 inh | KDM4E inh
O=C(Nc1ccccc1C(F)(F)F)N1CCC2(CC1)Oc1ccccc1C(=O)N2Cc1ccccc1F | -37% | . | . | . | 1% | .
Oc1ccc(NCc2cccc(OCc3ccccc3)c2)cc1 | -9% | -34% | -30* | -23% | 32µM* | 4.5µM*
Cn1c(C(=O)N2CCN(c3ncccn3)CC2)cc2c(=O)n(C)c3ccccc3c21 | 2% | -7% | -45* | 1% | -5% | -7%
C=CCOc1c(Br)cc(CNc2ccc(NC(=O)C(C)C)c(OC)c2)cc1OC | 0% | -18% | -45* | ? | 3% | -5%
Cc1nc2ccn(Cc3ccccc3)c(=O)c2cc1C(=O)Nc1ccc(F)cc1Cl | 0% | . | . | . | -1% | .
COCC(=O)N1CCc2nc(-c3ccccc3)c3c(c2C1)CO[C@@H](C)C3 | -15%[11.2 µM] | -14%[10 µM] | 2 | . | 3%[11.2 µM] | 9%[11.4 µM]
O=C1C2C3C=CC(CC3)C2C(=O)N1/N=C/c1ccc(O)c(O)c1 (centres undefined) | -23% | 9%[10 µM] | 2 | ? | 8% | 16µM*
C[c-]1[c-](C)[c-](C)[c-](C)[c-]1C.[Fe].c1cc2nccc(N3CCCC3)[c-]2c1 (centres undefined) | -2% | -2%[10 µM] | -33*! | -40%[9.22 µM] | -6% | 10µM*!
NS(=O)(=O)c1ccc(-c2ccc(/C=C3\C(=O)Nc4ccccc43)o2)cc1 | . | . | 0 | . | . | .
COC(=O)CN1C(=O)CSc2ccc(S(=O)(=O)Nc3ccccc3)cc21 | -2% | . | . | . | -2% | .
COc1ccc(CNC(=O)CN2C(=O)c3cccnc3Oc3ccc(C)cc32)cc1 | 20µM*[quencher] | . | . | . | -22% | .
CCCCN(C)C(=O)c1ccc2c(c1)N(Cc1ccc(F)cc1)C(=O)c1ccccc1S2(=O)=O | 0.0011µM*[quencher] | . | . | . | -12% | .
COC(=O)COc1ccc(S(=O)(=O)NCCC2=CCCCC2)cc1Cl | -3% | -7% | 2 | -10% | 0% | -11%
CCn1c(=O)c2sccc2n2c(CCCC(=O)Nc3ccc(C)cc3)nnc12 | -1% | . | . | . | 2% | .
COc1ccc(C2=C(C)C(=O)N(Cc3ccc(C(=O)NCc4cccc(C)c4)cc3)S2(=O)=O)cc1 | 158µM*[quencher] | . | . | . | -24% | .
Cc1cccc(NS(=O)(=O)c2ccc(C3CCCCC3)cc2)c1 | -1% | -57% | 2 | 11µM* | 3% | -2%
Cc1cc(N2CCN(c3nc4ccccc4s3)CC2)n2ncnc2n1 | 1% | -19% | 2 | 11µM* | -14% | 4%
COn1c2c(c3c4nonc4ccc31)CCCC2 | -3% | 4% | -43* | ? | ? | ?
O=C(Nc1ccccc1Cl)N1CCN(c2ccc3nnc(-c4ccccc4)n3n2)CC1 | -3% | -30% | 0 | ? | -4% | ?
Cc1cccc(Cl)c1OCCN1CCCC1 | . | . | -30* | . | . | .
O=C(Nc1ccc(S(=O)(=O)Nc2ccccc2)cc1)N1CCCC1 | -2% | . | . | . | -7% | .
Cc1cc(C)cc(NC(=O)CSc2nnc(CNC(=O)c3c(F)cccc3Cl)o2)c1 | 1% | . | . | . | 0% | .
CCCCC#CC1C=CC(Oc2ccc(OC)cc2)C(CO)O1 (centres undefined) | -4%[11.2 µM] | -4%[10 µM] | 0 | . | 11%[11.2 µM] | .
O=C(Cc1ccc(F)cc1)Nc1nc(-c2ccc(F)cc2)cs1 | . | . | -2 | . | . | .
N#CC1=C(N)NC(SCc2ccc(F)cc2)=C(C#N)C12CCCCC2 | -2% | -48% | 1 | 13µM* | -4% | 3%
SMILES | TexasRed fluor | HTT cytoprotect | Coupling enz | HTT aggregate | TRb-SRC2 inh | KDM4E inh
O=C1Cc2ccccc2C(=O)N1Cc1ccccc1 | 3% | -21% | -43* | -4% | 1% | 9%
CCOC(=O)c1cnc2ccc(OCC)cc2c1N1CCN(C)CC1 | 1% | -8% | -39* | -5% | -3% | -3%
CC[n+]1c(C)sc2sc3ccccc3c21 | 1% | 16%[10 µM] | -4 | 8%[9.22 µM] | 1% | 14µM*
CCOc1cc(CNCc2ccncc2)cc(Br)c1OCc1ccccc1F | -1% | -56% | 0 | 10µM* | -11% | -8%
Cc1nn(-c2ccccc2)c2sc(C(=O)Nc3cccc(O)c3)cc12 | -6% | . | . | . | 13% | .
NS(=O)(=O)c1ccc(N=Nc2ccc[nH]c2=O)cc1 | . | -10%[10 µM] | . | . | . | .
CC(C)N=c1scc(-c2cccs2)n1/N=C/c1ccc(O)c(O)c1O | 0% | -19%[10 µM] | -17 | ? | 4% | 28µM*
Nc1c(S(=O)(=O)O)cc(Nc2ccc(Cl)cc2)c2c1C(=O)c1ccccc1C2=O | ? | . | -3 | . | -12% | .
CN(C)CCN(Cc1ccccc1)c1ccccn1 | 0% | -3% | 2 | 10% | 6% | 32µM*!
Cn1c(=O)c(-c2ccc(F)c(F)c2)nc2cncnc21 | . | ? | 6 | . | . | .
O=C(NCCN1CCOCC1)NC1(C(F)(F)F)Oc2ccc(Cl)cc2O1 (centres undefined) | -2% | -27%[10 µM] | -1 | ? | -18% | 3.2µM*
O=C(NC1CCCC1)c1sc(=S)n2c1[nH]c(=O)c1ccccc12 | -7% | -42% | 2 | 8.9µM* | 6% | 2%
Cc1ccc(NC(=O)c2cnn(-c3ccc(C)c(C)c3)c2C2CCN(C(=O)OC(C)(C)C)CC2)c(C)c1 | 1% | . | . | . | -1% | .
Cc1nc(N)sc1-c1csc(NCc2ccccc2)n1 | 0% | -33% | -27 | 1% | 2% | ?
O=[N+]([O-])c1cc(S(=O)(=O)NCCCN2CCOCC2)ccc1Cl | -1% | 24%[10 µM] | 3 | -4% | 3% | ?
O=C(N/N=C\c1ccc(Sc2ccccn2)o1)c1cccc(F)c1 | 0% | -101% | 1 | 11% | -4% | -4%
O=[N+]([O-])c1ccc(N2CCN(CCOCCO)CC2)c([N+](=O)[O-])c1 | -3% | 9%[10 µM] | 0 | -1%[9.22 µM] | -2% | 10µM*
CCc1ccc(OCC(=O)Nc2cc(-c3nc4cc(C)ccc4o3)ccc2C)cc1 | -18% | . | . | . | 9% | .
C#CC[N+](C)(C)CCCCCCCC | 2% | -12%[10 µM] | -3 | 8.9µM* | 4% | 11%
COc1cc(OC)cc(C2=Nn3c(nnc3-c3cccc(OC)c3)SC2)c1 | -3% | . | 5 | . | -7% | .
O=C1CCCC(O)=C1N=Nc1c(Cl)cc(C(F)(F)F)cc1Cl | 28µM*[fluorescent] | -7%[10 µM] | 3 | -18%[9.22 µM] | 1.4µM* | 25µM*

Compound activity from PubChem.
